The record followed here is PMC4336329 (PLoS ONE, 2015).

Out of some 310,000 compounds screened, about 14,000 (4.5%) showed an effect of 50% or more. Effects have a minus sign here. The full list was thinned out, with strong results kept by preference.
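Also: peak tail current of the secondary pulse compared with the same well before compound.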

The test deals with human ether-à-go-go-related gene (hERG) potassium channel (human, UniProt Q12809). The test can be described thus: primary screen, population patch clamp on CHO cells stably expressing hERG; higher = less effect of the substance.
Chain of human ether-à-go-go-related gene (hERG) potassium channel (Q12809 whole entry, looked up): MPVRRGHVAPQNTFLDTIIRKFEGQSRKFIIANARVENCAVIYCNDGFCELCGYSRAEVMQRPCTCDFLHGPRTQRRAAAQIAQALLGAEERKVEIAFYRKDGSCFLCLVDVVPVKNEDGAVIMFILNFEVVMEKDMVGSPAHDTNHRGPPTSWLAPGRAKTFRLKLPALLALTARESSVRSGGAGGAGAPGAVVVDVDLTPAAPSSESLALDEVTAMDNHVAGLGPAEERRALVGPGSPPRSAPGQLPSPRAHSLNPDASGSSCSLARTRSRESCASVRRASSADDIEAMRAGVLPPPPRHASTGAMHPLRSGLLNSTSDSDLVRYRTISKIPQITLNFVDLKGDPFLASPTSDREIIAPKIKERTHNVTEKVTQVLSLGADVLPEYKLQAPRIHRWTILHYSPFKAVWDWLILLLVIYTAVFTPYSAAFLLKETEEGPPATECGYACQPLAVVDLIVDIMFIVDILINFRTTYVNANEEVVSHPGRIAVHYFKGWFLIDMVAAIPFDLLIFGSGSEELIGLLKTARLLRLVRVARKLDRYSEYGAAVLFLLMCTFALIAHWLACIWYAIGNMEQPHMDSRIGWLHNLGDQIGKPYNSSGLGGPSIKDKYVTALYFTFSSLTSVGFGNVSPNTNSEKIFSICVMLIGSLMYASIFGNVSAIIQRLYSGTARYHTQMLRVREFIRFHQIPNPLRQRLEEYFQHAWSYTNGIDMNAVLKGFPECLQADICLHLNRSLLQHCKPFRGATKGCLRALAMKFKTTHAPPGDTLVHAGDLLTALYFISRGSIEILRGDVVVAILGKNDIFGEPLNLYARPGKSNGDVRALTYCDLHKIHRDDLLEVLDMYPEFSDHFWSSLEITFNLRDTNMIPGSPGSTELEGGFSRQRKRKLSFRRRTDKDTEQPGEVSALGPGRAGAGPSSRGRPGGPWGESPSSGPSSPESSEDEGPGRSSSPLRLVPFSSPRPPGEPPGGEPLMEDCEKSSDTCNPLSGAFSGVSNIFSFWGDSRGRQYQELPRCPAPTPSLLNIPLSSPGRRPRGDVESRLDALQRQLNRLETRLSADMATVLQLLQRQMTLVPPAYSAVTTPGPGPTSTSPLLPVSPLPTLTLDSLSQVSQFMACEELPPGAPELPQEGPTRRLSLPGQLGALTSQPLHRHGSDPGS
As for `COc1ccc(OC)c(NC(=O)Nc2cc(C(=O)O)ccc2C)c1`, the “hERG current change (%, negative = inhibition) at 10uM” value was 13.1%. To `CCOc1cc2[nH]c(=O)n(Cc3ccc(C(=O)NCCCN4CCCC4=O)cc3)c(=O)c2cc1OCC` belongs 16.2%. With `CCN(Cc1ccccc1)c1ccc(/C=N/N=C(N)N)cc1` the figure was -25%.

Take `Cc1cc(C)cc(NC(=O)C2CCCN(S(=O)(=O)c3c(C)noc3C)C2)c1` (stereo not drawn): the “hERG current change (%, negative = inhibition) at 10uM” value is recorded as -4.34%.

For `Nc1nnc(SCC(=O)NCCOc2ccccc2)s1`, the “hERG current change (%, negative = inhibition) at 10uM” value is given as 4.23%.

Regarding `CCOC(=O)C1CCN(C(=O)CCc2c(C)nc3cc(-c4ccc(OC)cc4OC)nn3c2C)CC1`, the “hERG current change (%, negative = inhibition) at 10uM” value was -70.7%.

In the case of `Cc1cccc(CCN=c2c([N+](=O)[O-])nn(-c3ccccc3)n2O)c1`, the “hERG current change (%, negative = inhibition) at 10uM” value is -15.5%. Turning to `O=C(NCCCN1CCOCC1)c1ccc(CSCc2cccc(Cl)c2)o1`, the “hERG current change (%, negative = inhibition) at 10uM” value is listed as -64.4%. In the case of `COC(=O)c1ccc(Cl)c(NC(=O)CN(c2ccc3c(c2)OCO3)S(C)(=O)=O)c1`, the “hERG current change (%, negative = inhibition) at 10uM” value is listed as 7.68%. With `O=C(NCc1ccccn1)Nc1ccccc1F` the figure was 13.5%; with `O=C(C1CC(=O)N(c2ccc(Cl)cc2)C1)N1CCC(c2nc3ccccc3[nH]2)CC1` (stereo not drawn), -71.6%; with `Cc1ccc(F)cc1NC(=O)CN1C(=O)NC2(CCCc3ccccc32)C1=O` (stereo not drawn), -1.5%.

`CCOC(=O)C1(Cc2ccc(Cl)cc2)CCN(C(=O)C2CCCO2)CC1` (stereo not drawn): the “hERG current change (%, negative = inhibition) at 10uM” value worked out at -33.2%. With `COc1ccc(CN(CC2CCC(C(=O)O)CC2)C(=S)Nc2cccc(C)c2)cc1` (stereo not drawn) the figure was -2.44%; with `COc1ccc(C(=O)Oc2cc(C)[nH]c(=O)c2[N+](=O)[O-])c(OC)c1`, 11.9%; with `CC1CCCCC1NC(=O)COC(=O)CCC(=O)c1cccs1` (stereo not drawn), 17.3%.

`O=C(CN1CCN(Cc2ccccc2)CC1)NCc1ccc(Cl)cc1`: the “hERG current change (%, negative = inhibition) at 10uM” value is listed as -61.1%.

Regarding `Nc1nnnn1CC(=O)OCc1cccc(Br)c1`, the “hERG current change (%, negative = inhibition) at 10uM” value is recorded as -13.8%. As to `CCN(CC)C(=O)c1cccc(NC(=O)c2ccc3c(=O)n4c(nc3c2)CCC4)c1`, the “hERG current change (%, negative = inhibition) at 10uM” value was -10.7%. With `O=C(C1CC(=O)N(c2ccccc2)C1)N1CCCCCC1` (stereo not drawn) the figure was 13%. To `COc1ccc(-c2nc(NC(=O)C3CC(=O)N(Cc4ccco4)C3)sc2C)cc1` (stereo not drawn) belongs -34.3%; to `Cc1ccc2c(c1)nnn2C1CCN(CC(=O)N(c2ccccc2)c2ccccc2)CC1`, 11.4%. With `CC(=O)NCCn1c(C)cc2ccccc21` the figure was -55.1%; with `COCCCNC(=O)CSc1nc2ccc(N3CCOCC3)cc2c(=O)n1CCc1ccccc1`, -59.8%; with `CC(C)c1ccc(CNC(=O)C(=O)NCC2CCCO2)cc1` (stereo not drawn), 7.73%. As to `c1ccc2c(c1)Sc1ccccc1-n1cnnc1-2`, the “hERG current change (%, negative = inhibition) at 10uM” value is -20.3%. As to `COc1ccc(Nc2nc(NCCCN3CCOCC3)nc(N)c2[N+](=O)[O-])cc1`, the “hERG current change (%, negative = inhibition) at 10uM” value came out at -22%.

Regarding `COc1ccc(N(C(=O)Cn2nnc(-c3ccc(F)cc3)n2)C(C)C(=O)NC2CCCC2)cc1` (stereo not drawn), the “hERG current change (%, negative = inhibition) at 10uM” value was -22%. With `CC1CN(C(=O)CN2C(=O)c3ccccc3C2=O)CC(C)O1` (stereo not drawn) the figure was 6.42%; with `CCOC(=O)c1c(NC(=O)CSc2nncn2C)sc(C)c1C`, -4.02%; with `N#CC[C@H](Cc1ccccc1)N1CC[C@@H](NC(=O)OCc2ccccc2)CCC1=O`, -45.1%. With `COC(=O)c1ccc(OCCOc2ccc(C(=O)OC)cc2)cc1` the figure was -14.3%; with `CN(CCCN1CCOCC1)C(=O)c1ccc2nc(Cc3cccc(Cl)c3)oc2c1`, -6.26%; with `CCSc1nc2c(c(=O)[nH]1)C(C(C)C)C(C#N)=C(N)O2` (stereo not drawn), 5.71%. With `CC(C)(C)CN1CCN(Cc2c[nH]c3ccccc23)CC1CCO` (stereo not drawn) the figure was 15.5%; with `Cc1ccc(OCC(O)CN2CCN(CC(O)COC(C)C)CC2)c(C(C)(C)C)c1` (stereo not drawn), -65.2%; with `CC(C)CN1CCC(=O)N([C@H](COc2ccccc2)c2ccccc2)CC1`, -75.3%.

For the compound `CN(Cc1nc(-c2ccncc2)no1)S(=O)(=O)c1ccc(Br)cc1`, the “hERG current change (%, negative = inhibition) at 10uM” value is reported as -58.1%. With `O=C(CCN1C(=O)c2ccccc2C1=O)Nn1cnnc1` the figure was -0.368%. With `CN1CCN(S(=O)(=O)c2ccc(NC(=O)c3ccccc3Cl)cc2)CC1` the figure was 8.9%; with `O=C(c1cccc(Br)c1)N1CCCC1`, 0.701%; with `CCCCNC(=O)CCC(=O)Nc1ccc2nc(N3CCCCC3)cc(C)c2c1`, -18.5%.
